# Compound activity deposited in PubChem BioAssay by several laboratories.
# Beta cell apopt = blocks beta cell apoptosis | protection from apoptosis, % (no concentration beside the values) | INS-1E cytokine-induced death, ATP luminescence, 48 h; percent of positive-control rescue, neutral wells zero | actives 0.8% (n = 300,000);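 active means Every replicate reaches about 75%, or at least half do and their mean reaches it too, limit read from the data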;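 further: 0% = cytokine-treated negative control wells and 100% = positive control rescue; higher means more ATP so stronger rescue from cytokine killing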
# 697 NFkB inh = inhibitors of the PMA/ionomycin-induced NF-kB reporter in 697 B cells; 697 B-cell NF-kB luciferase reporter, 16 h; inhibition, % at 4 µM; actives 0.33% (n = 330,000); AID 435022; in the data active means inhibition above about 35%
# A1 inh = inhibitors of the anti-apoptotic protein A1, read as caspase activation | MEF A1-2A-BIM cells, Caspase-Glo 3/7 luminescence, 3 h; percent of clofoctol response, vehicle zero | caspase activation, % (concentration not given with the values) | actives 0.066% (n = 330,000);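 active means over half of replicate activation scores above 10%, or exactly half above 10 with the replicate mean above 10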
# NTR1 ag = activates human neurotensin receptor 1 | NTR1-U2OS beta-arrestin-GFP spot imaging, agonist mode | activation, % at 20 µM | actives 0.17% (n = 330,000) | AID 493036;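 active means activation at or above 40% of the spot to cytoplasm intensity ratio, with at least 20 cells analyzed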;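 further: 0% = DMSO without peptide and 100% = 100 nM NTR1 peptide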
# Target sequence (P30989 whole entry, looked up): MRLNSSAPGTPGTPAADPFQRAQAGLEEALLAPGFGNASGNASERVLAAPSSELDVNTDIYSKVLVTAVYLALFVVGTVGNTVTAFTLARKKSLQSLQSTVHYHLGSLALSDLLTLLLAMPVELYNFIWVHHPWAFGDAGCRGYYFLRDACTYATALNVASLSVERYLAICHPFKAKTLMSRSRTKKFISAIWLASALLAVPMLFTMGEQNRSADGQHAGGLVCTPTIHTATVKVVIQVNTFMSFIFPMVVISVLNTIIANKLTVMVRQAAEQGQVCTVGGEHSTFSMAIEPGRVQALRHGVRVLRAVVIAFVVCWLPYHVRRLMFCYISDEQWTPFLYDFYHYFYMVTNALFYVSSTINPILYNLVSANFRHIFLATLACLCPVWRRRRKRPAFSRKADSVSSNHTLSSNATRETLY
# Jurkat NFkB inh = inhibitors of the PMA/ionomycin-induced NF-kB reporter in Jurkat cells | PMA/ionomycin-induced NF-kB luciferase reporter, luminescence | inhibition, % at 4 µM | actives 0.53% (n = 330,000); in the data active means inhibition above about 50%
# Mdm2-MdmX inh = inhibitors of human Mdm2/MdmX interaction; actives 3% (n = 330,000); inhibition, % at 8 µM; SaOS-2 split-luciferase Mdm2/MdmX complementation, luminescence;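 active means inhibition of at least 50% at 8 µM in the primary screen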
# Mdm2-MdmX conf = human Mdm2/MdmX binding inhibition, confirmed | inhibition, % at 8 µM | shares compounds with Mdm2-MdmX inh | actives 55% (n = 10,000) | luminescent assay; in the data active means inhibition above about 40%
# Full FLuc ctr = inhibits full-length luciferase, flagging false Mdm2/MdmX hits | shares compounds with Mdm2-MdmX inh | SaOS-2 full-length luciferase counterscreen, luminescence | inhibition, % at 8 µM | actives 77% (n = 6,200);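 active means mean inhibition at 8 µM reaching about 37%, which flags the compound as non-specific, limit read from the data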;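 further: p53-null SaOS-2 cells with luciferase driven by a doxycycline-inducible promoter; compound on cells about two nights before reading with doxycycline added after day one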
# The depositor's hits bear a star; x = not tested or not shown. Hits are enriched below; roughly 3.8% of the tested compounds scored in any of these assays.
SMILES,Beta cell apopt,697 NFkB inh,A1 inh,NTR1 ag,Jurkat NFkB inh,Mdm2-MdmX inh,Mdm2-MdmX conf,Full FLuc ctr
CC[C@]12c3[nH]c4ccc(Cl)cc4c3CCN1C(=O)[C@@H](CC(=O)NCc1cccc(C(F)(F)F)c1)C[C@@H]2C(=O)N1CCN(C(=O)c2ccco2)CC1,x,1,x,5,x,58*,10,x
C=CC[C@H](CC(=O)N(CCO)Cc1ccccc1)C(=O)N[C@H](COC(=O)[C@@H](CC=C)Cc1ccc(F)cc1)Cc1ccccc1,-9,-5,-1,12,0,71*,27,x
CC1CCCN(CCCNC(=O)CN2C(=O)COc3ccccc32)C1 (centres undefined),-1,10,0,2,0,-1,x,x
CCN(CC)S(=O)(=O)c1ccc(S(=O)(=O)N2CCC(C(=O)NC3CCN(Cc4ccccc4)CC3)CC2)cc1,1,-1,1,-1,5,70*,12,x
O=C(Nc1ccc(S(=O)(=O)N2CCCC2)cc1)c1cnccn1,-3,21,-1,-1,2,10,x,x
Cc1cc(C)c2sc(NNC(=O)c3ccc(S(=O)(=O)N4CCc5ccccc5C4)cc3)nc2c1,101*,-47,0,12,29,83*,85*,42*
COc1ccc(COc2cc(-c3cccc(OC)c3)nc3ccc(NC(=O)c4cccnc4)cc23)cc1,12,35,0,6,17,63*,55*,69*
CCN(CC)CCNC1=NCCn2c1cc1cc(OC)ccc12,6,-19,0,-1,-18,64*,64*,68*
Cc1nc(-c2ccc3c(c2)OCCCO3)cs1,0,-128,-5,0,-106,-47,x,x
O=S(=O)(c1ccc(S(=O)(=O)N(Cc2ccccc2)Cc2ccco2)cc1)N1CCCC1,-2,-2,0,-1,-12,20,x,x
CC(Oc1ccccc1)C(=O)Nc1nc(-c2ccccn2)cs1 (centres undefined),x,-38,x,2,4,74*,75*,43*
CCN1C(=O)[C@H]2[C@@H](c3ccc(-c4ccc(Cl)c(Cl)c4)cc3)N[C@@](C)(C(=O)OC)[C@H]2C1=O,25,-10,-1,1,2,22,x,x
Cc1cccc(C)c1NC1=NC(=S)N(c2ccccc2)C12CCOC(C)(C)C2 (centres undefined),-1,-3,0,1,3,30,x,x
C[C@H](CO)N1C[C@H](C)[C@@H](CN(C)S(=O)(=O)c2ccc(F)cc2)Oc2ccc(NS(=O)(=O)c3ccc(F)cc3)cc2C1=O,5,7,2,7,6,12,x,x
Cc1ccc(NC(=O)CSC2=C(C#N)C(c3ccco3)C3=C(CC(C)(C)CC3=O)N2)cc1 (centres undefined),-2,13,0,-1,-12,51*,20,x
CC[n+]1c(C)sc2cc(C)ccc21,-5,-8,0,1,-3,-25,x,x
N=c1c(C(=O)NC2CCCC2)cc2c(=O)n3ccccc3nc2n1CCCN1CCOCC1,5,-6,0,0,8,16,x,x
CCN(CC)CCNc1ncnc2c1[nH]c1ccc(OC)cc12,-6,11,0,0,-5,-2,x,x
CC1=C(C(=O)OC2CCCC(C)C2)C(c2ccccc2)NC(=O)N1 (centres undefined),1,-12,1,0,-8,0,x,x
O=C(CCl)N1CCN2C(=O)c3ccccc3C12c1ccc(Cl)cc1 (centres undefined),13,-3,-1,4,-5,100*,48*,28
CC(C)(C)c1ccc(C(=O)NCCOc2ccccc2F)cc1,4,-151,-3,5,-65,62*,73*,148*
COc1cccc2c1C(=O)CC1C2CCC2CC(=O)CCC21C (centres undefined),x,8,0,0,-2,5,x,x
CCOC(=O)c1ccc2ncc(C(=O)OCC)c(Nc3ccc(N4CCOCC4)cc3)c2c1,33,-18,-1,23,29,68*,55*,55*
